Shown are actives, neighbours in structure and some others; about 1.8% of the full set was active somewhere.
PriA SSB inh: inhibitors of Klebsiella pneumoniae PriA binding to SSB C-terminal tail, primary screen, biochemical, AlphaScreen; PriA–SSB C-terminal tail interaction (Klebsiella pneumoniae); AlphaScreen SSBct-PriA binding, biotinylated peptide; inhibition, % at 33 µM; actives 0.6% (n = 430,000); AID 1272365, 2023; in the data active = inhibition mostly above about 37%, no sharp cut-off; inactive = mostly below about 20%;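 note: plate controls were negative control peptide for no effect and reference peptide for full effect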
ugtP null kill: growth inhibition of ugtP-null S. aureus, primary screen, RN4220 ugtP deletion, OD600. 16 h. growth inhibition, % (concentration not given with the values). actives 0.54% (n = 330,000). AID 1259309, 2017; in the data active = growth inhibition above about 68%;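 note: plate controls were untreated wells for no effect and antibiotic for full effect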
Mtb hypoxia rep: PubChem AID 1159583 | M. tuberculosis hypoxia-regulated fluorescent reporter, fluorescence | fluorescence inhibition, % (concentration not given with the values) | actives 0.1% (n = 300,000); in the data active = fluorescence inhibition mostly above about 23%, no sharp cut-off; inactive = mostly below about 17%
PfHsp40 yeast: rescue of yeast from PfHsp40 toxicity, primary screen, S. cerevisiae, ATP luminescence | actives 0.68% (n = 340,000) | growth rescue, % at 12.5 µM | S. cerevisiae expressing PfHsp40, growth rescue; in the data active = growth rescue above about 28%, passing the limit was not always enough;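 note: yeast W303a lacking pdr1 and pdr3 grown in galactose medium; growth measured after three days at 30 °C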
RN4220 kill: growth inhibition of S. aureus RN4220, primary screen, OD600; 16 h; inhibition, % (test concentration not listed); actives 0.33% (n = 330,000); AID 1259311, 2017; in the data active = inhibition above about 85%;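 note: plate controls were untreated cells for no effect and reference antibiotic for full effect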
VHR inh abs: VHR1 phosphatase inhibitors, primary screen, biochemical, absorbance, uHTS; inhibition, % at 13.3 µM; actives 0.52% (n = 290,000); AID 1654, 2009; recombinant VHR phosphatase, pNPP absorbance; Dual specificity protein phosphatase 3 (Homo sapiens), P51452; in the data active = inhibition above about 50%
Target sequence (P51452 whole entry, looked up): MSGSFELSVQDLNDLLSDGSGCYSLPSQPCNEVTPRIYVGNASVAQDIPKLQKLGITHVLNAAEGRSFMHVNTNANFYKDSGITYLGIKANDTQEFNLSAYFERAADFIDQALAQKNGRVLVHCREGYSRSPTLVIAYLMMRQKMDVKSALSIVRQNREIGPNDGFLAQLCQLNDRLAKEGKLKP
* marks the source's active call; other numbers are inactive results; · = no result given; + = active, no number.

SMILES	PriA SSB inh	ugtP null kill	Mtb hypoxia rep	PfHsp40 yeast	RN4220 kill	VHR inh abs
O=C(CSc1nc(-c2ccccc2)cs1)Nc1ccccc1[N+](=O)[O-]	48*	0	5	0	1	-8
O=c1oc2ccccc2c(O)c1C(C[N+](=O)[O-])c1c[nH]c2ccccc12 (configuration not stated)	11	·	·	·	·	·
c1ccc(C2Nc3ccccc3-c3nc4ccccc4n32)cc1 (configuration not stated)	-9	5	7	0	-3	-6
NC(=NOC(=O)COc1ccc(Cl)cc1Br)c1cccnc1	-8	·	·	·	·	·
CCOC(=O)C1(C(C)(C)CC)CC(CSc2nc3ccccc3[nH]2)OC1=O (configuration not stated)	-17	1	-2	69*	9	0
Cc1nc2scc(C)n2c(=O)c1NC(=O)Nc1ccc(F)cc1	-25	·	·	·	·	·
CCCNC(=O)c1cn(CC)c2cc(N3CCN(C)CC3)c(F)cc2c1=O	-15	58	·	1	25	24
CCOC(=O)C1CCN(C(=O)Nc2ccc3nc(-c4ccco4)c(-c4ccco4)nc3c2)CC1	7	-4	9	0	-2	56*
CCN1/C(=C/C(C)=C/c2sc3ccccc3[n+]2CC)Sc2ccccc21	76	99*	·	1	100*	18
Cn1c(=O)[nH]cc(C(=O)N2CCN(C(c3ccccc3)c3ccccc3)CC2)c1=O	-3	·	·	·	·	·
CN(C)CCCn1cnc2c(c1=N)C(c1ccccc1)c1ccc3ccccc3c1O2 (configuration not stated)	51*	-13	·	0	-2	16
CCSc1ccc2c(c1)N(CCCN1CCN(C)CC1)c1ccccc1S2	43*	29	17	-1	-7	·
COc1cccc2cc(C(=O)N3CCc4ncncc4C3)oc12	-6	·	·	·	·	·
O=C(Cc1cccs1)N1CCN=C1SCc1ccc(C(F)(F)F)cc1	-12	·	·	·	·	·
CCCC(=O)Nc1c(C(=O)OCC)[nH]c2ccccc12	39*	9	6	-1	3	-10
CC(=O)c1cccc(N/C=C\C(=O)c2ccc(C)cc2)c1	-4	-10	0	27*	1	-7
CS(=O)(=O)N1CCN=C1SCc1ccc(Br)cc1	-39	10	11	0	3	8
CCOC(=O)c1[nH]c2ccc(OC)cc2c1NC(=O)c1ccc2c(c1)OCO2	-9	-12	2	2	5	6
O=C(c1ccc(CS(=O)Cc2ccc(Cl)cc2)o1)N1CCN(c2ccc(F)cc2)CC1 (configuration not stated)	8	90*	7	-1	-4	-37
C[C@H]1[C@H](OC(=O)CCC(=O)NCc2ccc(C(=O)O)cc2)O[C@@H]2O[C@@]3(C)CC[C@H]4[C@H](C)CC[C@@H]1C24OO3	-9	·	·	188*	·	11
O=[N+]([O-])c1ccc2[nH]c(O)c(N=NC(=S)Nc3cccnc3)c2c1	18	10	4	41*	13	4
CN1C(=O)Cc2cc(NC(=O)c3ccc(-c4ccsc4)cc3)ccc21	58*	·	·	·	·	·
Cc1cc(N2CCN(C(=O)c3ccco3)CC2)n2ncnc2n1	-6	-5	-2	0	-2	1
O=C(Cn1c(=O)oc2ccccc21)NCCn1ccnc1-c1ncccn1	99*	·	·	·	·	·
CC1(C)S[C@@H]2[C@H](NC(=O)COc3ccccc3)C(=O)N2C1C(=O)OCC1CCCCC1 (some centres not stated)	-10	100*	1	4	99*	·
SMILES	PriA SSB inh	ugtP null kill	Mtb hypoxia rep	PfHsp40 yeast	RN4220 kill	VHR inh abs
O=C(Cc1c[nH]c2ccccc12)N1CC(S(=O)(=O)c2ccc(F)cc2)C1	-1	·	·	·	·	·
COC(=O)c1ccc(CNC(=O)COC(=O)CCC2CCCC2)cc1	-8	14	5	2	0	2
O=[N+]([O-])c1cc(/C=N/O)ccc1SCc1ccccc1Cl	·	·	·	-2	·	53*
N#Cc1ccc(COc2cccnc2[N+](=O)[O-])cc1	-11	10	3	1	1	7
CCS(=O)(=O)c1nc(S(=O)(=O)c2ccc(Cl)cc2)c(N2CCC(C(N)=O)CC2)s1	-6	-3	1	-1	1	56*
O=C(N/N=C/c1cccc2cccnc12)c1ccccc1O	+	·	·	2	·	5
Cn1ncc(C#N)c1N=CN(Cc1ccccc1)Cc1ccccc1	-21	100*	·	·	101*	·
COc1cc(C(=O)NN=C(c2ccccc2)c2ccccn2)cc(OC)c1OC	-5	-12	-8	·	5	·
C=c1oc(-c2ccc(Cl)cc2Cl)cc1=C1NN=C(c2ccco2)O1	-16	·	·	·	·	·
COc1ccc(C(=S)N2CCN(C(=O)C(Cl)(Cl)Cl)CC2)cc1	-4	·	·	·	·	·

Compound activity: PubChem BioAssay, several laboratories
